# Source: PubChem (National Center for Advancing Translational Sciences (NCATS))
# BAZ2B block – qHTS Assay for Inhibitors of BAZ2B | AlphaScreen BAZ2B-H3K14Ac peptide displacement | AID 504333, 2011 | Potency, µM (doses to about 114 µM), for the others: at the highest dose activity change, negative = inhibition, usual class: inhibitors | 360,000 tested, 4.4% active | Bromodomain adjacent to zinc finger domain protein 2B (Homo sapiens), Q9UIF8; note: % is set by controls: 0 for no effect and ±100 for the full control effect; nearly all actives have a fitted effect of over 60% in size
#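 Complex of BAZ2B and biotin-H3K14Ac (50 nM apiece) forms over 30 min at RT, then faces library compounds up to 110 uM for another 30 min; AlphaScreen beads added, 20 min dark incubation, luminescence read.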
# HP1b binding inh – HTS for Inhibitors of HP1-beta Chromodomain Interactions with Methylated Histone Tails | Chromobox protein homolog 1 (Homo sapiens), P83916 | AlphaScreen HP1-beta / biotin-H3K9me3 peptide binding | Potency, µM (highest dose often 114 µM), for inactives: at the top dose activity change, negative = inhibition, most hits filed as inhibitors | 390,000 tested, 0.56% active | AID 540317, 2011; note: nearly all actives have a fitted effect of over 70% in size
#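 HP1-beta protein (50 nM final) preincubated 30 min at room temperature with biotinylated H3(1-18)K9me3 peptide (50 nM) in PBS pH 7.4, 0.01% Tween-20, then compound added for 30 min. AlphaScreen streptavidin donor/nickel chelate acceptor beads (10 ug/mL final), 30 min dark, luminescence read.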
# JMJD2A Tudor inh – qHTS Assay for Inhibitors of JMJD2A-Tudor Domain. AID 504339, 2011. Potency, µM (titrated, usually from 114 µM), for the others: top-dose activity change, negative = inhibition, most hits filed as inhibitors. Lysine-specific demethylase 4A (Homo sapiens), O75164. 390,000 tested, 4.4% active. AlphaScreen JMJD2A-Tudor / H3K4me3 peptide binding; note: % is set by controls: 0 for no effect and ±100 for the full control effect; nearly all actives have a fitted effect of over 50% in size
# Sfp inh – qHTS Assay for Inhibitors of Bacillus subtilis Sfp phosphopantetheinyl transferase (PPTase); Potency, µM, without a hit: largest response in the series, negative = inhibition, actives largely listed as inhibitors; Biochemical Sfp PPTase activity, qHTS; 310,000 tested, 3.5% active;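 note: the enzyme is Sfp with the accession as filed and its product quenches rhodamine fluorescence; 0% = enzyme reaction without inhibitor and -100% = no enzyme wells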
#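 Buffer: 50 mM Hepes-Na pH 7.6, 10 mM MgCl2, 0.01% Nonidet P-40, 0.01% BSA. Enzyme 15 nM, pre-exposed to compound 15 min; substrates then added and fluorescence change tracked over 30 min.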
# G9a inh – qHTS Assay for Inhibitors of Histone Lysine Methyltransferase G9a | Histone-lysine N-methyltransferase EHMT2 (Homo sapiens), Q96KQ7 | Potency, µM (doses to about 102 µM), inactives show top-dose activity, negative = inhibition, hits mostly inhibitors | 350,000 tested, 8.8% active | G9a H3K9 monomethylation, AlphaScreen, 2 h; note: % is set by controls: 0 for no effect and ±100 for the full control effect; nearly all actives have a fitted effect of over 75% in size
#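 Chemiluminescent proximity detection of H3K9 monomethylation, read after 10 min bead incubation in the dark. Reaction: 20 nM G9a, 500 nM biotin-H3K9 peptide, 20 uM SAM cofactor, 2 h, room temperature, following 15 min enzyme-compound preincubation.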
# Numbers without * were called inactive; ? = inconclusive; nt = not tested or not shown; [ ] = dose if it differs, or a comment. In the library only some 12% were active in any assay of this set; here they are far more common. Calls come from the whole dose curve; as a rule, active = well fitted curve in the direction sought with a large enough effect; inconclusive = small, poorly fitted or top-dose-only effect, or another doubt; inactive = no such curve, though single readings can be large; an effect the other way counts as inactive or inconclusive. Potency is the fitted concentration of half-maximal effect.
SMILES,BAZ2B block,HP1b binding inh,JMJD2A Tudor inh,Sfp inh,G9a inh
CCCCN(CCCC)CCNC(=O)c1cn(C)c2ccc(S(=O)(=O)N3CCCC3)cc2c1=O,-6%,32%,-6%,2%,17%[59 µM]
COC(=O)CSc1nc(C)cc(C)n1,-15%,-10%,14µM*,14%,-1%
CC1=CCC(C(=O)O)(C(=O)N/N=C/c2cccnc2)C(c2ccccc2)C1 (centres undefined),-12%,37%,2%[11.4 µM],4%,-3%
CCCc1cc(-c2n[nH]c(=S)n2-c2cccc(C)c2)cs1,?,-10%,?,?,3.5µM*
Cc1ccc(C2/C(=C(\O)c3ccc4c(c3)OCCO4)C(=O)C(=O)N2CC2CCCO2)cc1 (centres undefined),-27%,-1%,?,1%,50µM*
CC1CN(C2CCN(C(=O)c3cccc(Cl)c3)CC2)CC(C)O1 (centres undefined),-32%,?,8.9µM*,-22%,91%[59 µM]
CCN(CC)S(=O)(=O)c1cccc(C(=O)Nc2ccccc2C(=O)Nc2ccc(Cl)cc2)c1,5%,30%,-10%,nt,10%[59 µM]
COC(=O)c1ccc([C@H]2Nc3ccc(S(=O)(=O)Nc4ccc(C)cc4)cc3[C@H]3C=CC[C@H]32)cc1,?,-11%,?,nt,3.5µM*
CCOC(=O)C1=C(CSc2nc(C)ccc2C#N)OC(N)=C(C#N)C1c1cccc(OC)c1OC (centres undefined),56µM*,16%,?,14µM*,7.1µM*
Cc1c(-c2nnc(SCC(=O)Nc3ccc(Br)cc3)o2)nnn1-c1ccc(F)cc1,-2%,23%[57 µM],-8%,nt,13%[59 µM]
Cc1ccc(N2C(=O)/C(=C\c3ccco3)SC2=S)cc1,56µM*,-15%,-32%,14µM*,-6%[12.7 µM]
CCOc1cc(C(=O)NC(=S)Nc2ccc(Cl)c(C(=O)O)c2)cc(OCC)c1OCC,-26%,-4%,?,?,40µM*
Cc1ccc(Nc2nc(N)c([N+](=O)[O-])c(NCc3ccco3)n2)cc1,-10%,21%,-21%,-4%,17%[59 µM]
CC(=O)N1CCc2cc(S(=O)(=O)CCC(=O)Nc3ccc(C)cc3Br)ccc21,nt,31%,-8%,nt,?
NC(=O)CC(NC(=O)c1ccccc1)c1ccc(NC2CCN(Cc3ccccc3)CC2)c([N+](=O)[O-])c1 (centres undefined),?,16%,-27%,7%,50µM*
Cc1c(C)n(C)c2ccc(C(=O)Nc3cccc4ccccc34)cc12,?,?,?,-11%,50µM*
CCN(CC)S(=O)(=O)c1cccc(C(=O)Nc2ccc(S(=O)(=O)NC3=NCCCCC3)cc2)c1,1%,3%,-17%,nt,16µM*
Cc1cc(C2=NNC(=NC3CC3)SC2)c(C)n1-c1c(C)n(C)n(-c2ccccc2)c1=O,-11%,25%,-6%,?,?
Cc1c(N=C2NN=C(c3ccc(Cl)cc3)CS2)c(=O)n(-c2ccccc2)n1C,-26%,1%,-30%,50µM*,10µM*
COc1ccccc1NC(=O)c1ccc(-n2ccnc2)c([N+](=O)[O-])c1,2%,26%,-17%,3%,-1%[2.33 µM]
COc1ccccc1Nc1ncc(C(=O)N2CCN(Cc3ccc(OC)c(OC)c3OC)CC2)c2ccccc12,5%,68%,5%,-2%,28%[59 µM]
O=c1c(/C=N/OCc2ccc(Cl)cc2Cl)c[nH]n1-c1cccc(Cl)n1,-5%,15%,-30%,2%,3%
N#CCCn1cc(CNCc2cccnc2)c(-c2ccccc2)n1,nt,?,8.9µM*,nt,nt
CCCOc1cccc(C2C(C(=O)c3ccc(C)o3)=C(O)C(=O)N2c2nc(C)c(C(C)=O)s2)c1 (centres undefined),56µM*,8%,-27%,-19%,16µM*
O=C(CSc1ncccc1C(=O)Oc1ccccc1Cl)Nc1ccc(C(F)(F)F)cc1Cl,5%,25%,15%,nt,?
SMILES,BAZ2B block,HP1b binding inh,JMJD2A Tudor inh,Sfp inh,G9a inh
O=C(NCc1ccco1)c1ccccc1NS(=O)(=O)c1ccc(Cl)s1,?,10%,?,12%,20µM*
CCCOc1ccc(NC(=O)CC2C(=O)N(CC)C(=S)N2CCCN2CCN(Cc3ccccc3)CC2)cc1 (centres undefined),?,16%,?,7%,-20%[59 µM]
N#Cc1ccccc1N=Cc1ccc(Br)cc1,3%,0%,11%[57.1 µM],15%,5%[59 µM]
CC(C)C(OC(=O)c1cc2sccc2n1C)C(=O)NCC1CCCO1 (centres undefined),22%,8%,-10%,9%,-2%
CCN1C(=O)[C@H]2[C@H]3CN=C(SCc4ccc(C#N)cc4)N3[C@@](Cc3ccccc3)(C(=O)OC)[C@H]2C1=O,nt,34%,-36%,nt,nt
CC(C)CC(NC(=O)C1CCCN1C(=O)OC(C)(C)C)C(=O)NCC(N)=O (centres undefined),-22%,42%,-10%,12%,0%[59 µM]
COc1ccccc1CNC(=O)c1ccc2c(=O)n(CC3CCCO3)c(=S)[nH]c2c1 (centres undefined),6%,28%,-3%,19%,9%
COc1cccc(N2CCN(C(=O)Cn3ncc4c5ccccc5n(C)c4c3=O)CC2)c1,4%,13%,-13%,nt,10%[59 µM]
FC(F)(F)c1ccccc1Nc1nccs1,-2%,57%,50µM*,-13%,?
Nc1ncnc(Sc2ccccc2)c1[N+](=O)[O-],-8%,16%,-10%,6%,-6%[59 µM]
CSC1=C(C#N)C(c2ccccc2Cl)C2=C(CCCC2=O)N1 (centres undefined),0%,nt,nt,8%,2%[59 µM]
CC(=O)Nc1ccc(NC(=O)Cc2ccc(S(=O)(=O)N3CCCCC3)s2)cc1,?,8%,?,2%,?
O=C(/C=C/c1ccco1)NC(=S)Nc1cccc(C(=O)O)c1,32µM*,20µM*,20µM*,79µM*,8.9µM*
Cc1ccc2c(cnn2C(=O)CCCC(=O)NCc2ccc(Cl)cc2)c1,4%,20%,-7%,12%,25%
CC1=NN(c2ccc([N+](=O)[O-])cc2)C(=O)/C1=C\N(C)C,?,-4%,-22%,7%,10µM*
CCN1CCCC1CNC(=O)c1cc2c(-c3ccc(Cl)cc3)nn(C)c2s1 (centres undefined),-27%,4%,-34%,6%,79µM*
N#Cc1sc2nc(-c3ccccc3)cc(-c3ccco3)c2c1N,?,-19%,56µM*,79µM*,8.9µM*
Cc1c(C)n(C)c2ccc(C(=O)NCCCN(C)C3CCCCC3)cc12,25µM*,1%,?,-14%,50µM*
Cc1ccc(CNc2nc(-c3cccnc3)nc3ccccc23)cc1,-15%,32%,-21%,89µM*,-45%
CCOc1ccc(CC(=O)C2C(=O)CCCC2=O)cc1OCC,?,45%,25µM*,?,11µM*
Cc1occc1C(=O)N(Cc1nc(-c2ccccc2)no1)C(C)C,-21%,64%,14%,25%,14%[59 µM]
O=C(CCSc1ccc(Cl)cc1)NC1CCCCC1,5%,42%,1%,16%,6%[12.7 µM]
Cc1cc(Nc2ccc(C(=O)O)c(O)c2)n2ncnc2n1,-3%,34%,-22%,nt,?
O=C(CSc1nnc(C2CC2)n1Cc1ccccc1)c1ccc(S(=O)(=O)N2CCOCC2)cc1,1%,42%,-35%,13µM*,3.2µM*
